# Assay results published in PubChem BioAssay (NCI).
# This is part of a sample that, as a whole, favours compounds with a hit. Of some 83,000 tested, about 20% had one in any assay.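 Method: cells in 96-well plates; compound added at one concentration; 48 h incubation; percent growth measured; values under 10 scored active.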 Values without a mark were called inactive. The source made the active and inactive calls.
# Tests used:
# Experiment in all cases: NCI-60 one-dose screen, 48 h (100 = growth as untreated, 0 = no growth, -100 = all killed)
# Details in all cases: 10 µM unless noted
# HCT-15 colon = test system: HCT-15 colon
# HT29 colon = test system: HT29 colon
# SNB-75 CNS = test system: SNB-75 CNS
# SNB-19 CNS = test system: SNB-19 CNS
# U251 CNS = test system: U251 CNS
# PC-3 prostate = test system: PC-3 prostate
# SK-MEL-5 melanoma = test system: SK-MEL-5 melanoma
# UACC-62 melanoma = test system: UACC-62 melanoma
# LOX IMVI melanoma = test system: LOX IMVI melanoma
# SK-MEL-28 melanoma = test system: SK-MEL-28 melanoma
SMILES,growth (HCT-15 colon),growth (HT29 colon),growth (SNB-75 CNS),growth (SNB-19 CNS),growth (U251 CNS),growth (PC-3 prostate),growth (SK-MEL-5 melanoma),growth (UACC-62 melanoma),growth (LOX IMVI melanoma),growth (SK-MEL-28 melanoma)
CC1SC(c2ccccc2O)N(NC(=O)CCC(=O)c2nc3ncccc3[nH]2)C1=O (stereo not given),103%,105%,83.8%,101%,97.3%,92.3%,95.1%,99.4%,84.8%,113%
Cc1ccc2c(c1)nc(C)n2-c1ncnc2c1CC(C)c1cc(O)ccc1N2C (stereo not given),26.7%,36.8%,25.3%,48.7%,20%,29.6%,23.7%,39.3%,43%,61.1%
C=C1C(=O)O[C@H]2[C@H]1CC/C(COC(=O)NCc1ccc(Cn3c(=O)sn(-c4ccc(I)cc4)c3=O)cc1)=C\CC[C@@]1(C)O[C@@H]21,57%,34.1%,81.6%,107%,83.6%,77.5%,98.3%,81.2%,69.4%,93.9%
FC(F)(F)c1[nH]ncc1-c1nc2ccc3[nH]ncc3c2c2c1CCCC2,12.7%,6.93% (active),8.42% (active),17.7%,5.69% (active),21%,-73.7% (active),9.03% (active),-38.2% (active),2.24% (active)
O=C(c1c[nH]c2ccccc12)c1n[nH]c(=S)n1-c1ccc([N+](=O)[O-])cc1,64.7%,98.6%,95.4%,116%,105%,83.9%,88.3%,93.1%,100%,107%
N#Cc1c(-c2cccc(Cl)c2)cc(-c2cccnc2)[nH]c1=O,44.8%,115%,61.1%,67.9%,71.8%,87.3%,67.1%,36.6%,81.2%,64.4%
O=C(/C=C/c1ccccc1)c1cccc2ccccc12,26.5%,3.24% (active),17.4%,56.7%,29.6%,45.2%,59.2%,36.1%,57.8%,68.3%
Nc1cc(Br)cc2c1[nH]c(=O)c1ccccc12,110%,114%,81.7%,102%,90.7%,89.6%,96.5%,100%,95.5%,101%
CCOC(=O)C(CCN(C)C)c1ccccc1 (stereo not given),105%,92.1%,81.1%,105%,103%,86.6%,103%,102%,98.3%,97.8%
COC12C=C/C(=C(/C(=O)OCc3cncnc3)C(=O)CCCCCCCCC3(OC)C=C/C(=C(/C(=O)OCc4cncnc4)C(=O)CCCCCCCC1)O3)O2,-49.1% (active),1.94% (active),22.4%,10.9%,-36.5% (active),-55.1% (active),-79.9% (active),-56.9% (active),-61.8% (active),-45% (active)
COC1/C=C/OC2(C)Oc3c(C)c(O)c4c(O)c(c(/C=N/N(c5ccccc5)c5ccccc5)c(O)c4c3C2=O)NC(=O)C(C)=C/C=C/C(C)C(O)C(C)C(O)C(C)C(OC(C)=O)C1C (stereo not given),41.4%,45.5%,66.9%,71.2%,41.8%,38.7%,-98.8% (active),48.3%,47.4%,39.1%
COc1cc2ncnc(Nc3ccc(S(=O)(=O)Nc4nccs4)cc3)c2cc1OCCCN1CCCC1,101%,107%,93.8%,103%,101%,100%,105%,97.2%,98.9%,109%
COc1cc(Cc2cc(OC)c(O)c(OC)c2)cc(OC)c1O,60.9%,110%,82.2%,102%,102%,80.2%,101%,94.9%,80.7%,82.4%
NS(=O)(=O)c1ccc(C(=O)NN2C(=O)c3ccccc3C2=O)cc1,107%,111%,74.8%,102%,106%,105%,103%,102%,103%,113%
C=C(C)[C@@H]1CC[C@]2(COC3CCCCO3)CC[C@]3(C)[C@H](CC[C@@H]4[C@@]5(C)C=C(C=O)C(=O)C(C)(C)[C@@H]5CC[C@]43C)[C@@H]12 (stereo not given in full),-30% (active),-54.2% (active),-16.3% (active),-71.4% (active),-73.6% (active),-57.7% (active),-97.5% (active),-74.9% (active),-88.9% (active),-68.7% (active)
CCCCCc1ccc(S(=O)(=O)Nc2cc(-c3csc(NC(C)=O)n3)ccc2N2CCN(C)CC2)cc1,4% (active),5.9% (active),37.3%,74.6%,12.2%,41.2%,30.2%,-56.2% (active),-95.4% (active),-80.2% (active)
O=S(=O)(N=C1C(Cl)=C(Cl)C(=NS(=O)(=O)c2ccccc2)C(Cl)=C1Cl)c1ccccc1,7.28% (active),14%,132%,95.9%,59.8%,121%,87%,67.1%,54.6%,89.5%
CCN(CC)CCCNc1cc(OC)c(OC)c2cccnc12,72%,83.7%,102%,63.5%,52.6%,54.8%,62.4%,60.6%,34.2%,93.8%
C#CCOc1ccc2nc(CCl)c(Cl)c(Nc3cccc(C(F)(F)F)c3)c2c1,36.3%,75.6%,70.5%,98.5%,77.3%,85.1%,58.2%,71.2%,-1.15% (active),108%
O=C(/C=C/C12c3ccccc3C(c3ccccc31)C1C(=O)NC(=O)C12)c1ccc(I)cc1 (stereo not given),39.7%,29.6%,63.6%,63.4%,34.5%,34.5%,69.5%,51.9%,37.8%,64%
Cc1ccc(S(=O)(=O)N2CCCN(c3nc(-c4ccccc4)nc4nc(-c5ccccc5)oc34)CC2)cc1,114%,120%,105%,102%,104%,96.3%,98.9%,101%,95.4%,108%
CC(C)c1ccc2c(c1)CC[C@H]1[C@](C)(C(=O)OCC#CCN3CCCC3)CCC[C@]21C,42.7%,36.8%,88.6%,86.8%,69.2%,61.9%,64.7%,55.4%,91.1%,76%
CC1=C2CC/C(C)=C/CC[C@]3(C)O[C@H]3CC/C(C)=C/[C@H]2OC1,97.9%,94.7%,86.6%,98.5%,94.7%,87.5%,108%,92.1%,101%,96.5%
Cc1ccc(O)c(NC(=O)c2cccc(Nc3ccnc(C(F)(F)F)c3)c2)c1,80%,101%,85%,90.5%,83.6%,68%,20.7%,30.8%,66.9%,100%
CCOC(=O)C1=C(CCl)N(C)C(=O)NC1c1ccc2c(c1)OCO2 (stereo not given),34.4%,38.7%,28.8%,84.5%,68%,36.8%,81.9%,73.2%,40.9%,79%
O=S(Nc1ccccc1)c1ccc(Cl)cc1 (stereo not given),109%,102%,83.2%,96.8%,95.1%,89.8%,99.8%,90.4%,100%,107%
O=C(Nc1cc(Cl)ccc1O)c1ccccc1Nc1ccnc(C(F)(F)F)c1,14.1%,38.2%,55.6%,16.2%,10.8%,7.3% (active),-43.8% (active),23.1%,18.8%,75%
